Shown are actives, neighbours in structure and some others; about 7.5% of the full set was active somewhere.
NPC1 prom act: activates the NPC1 promoter. actives 2.4% (n = 320,000). AID 485313. Potency, µM (top dose mostly 9.22 µM), without a hit: top-dose activation, actives largely listed as activators. Huh7 NPC1 promoter luciferase reporter, 24 h; note: % of control where 0% means no effect; nearly all actives have a fitted effect of over 60% in size
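Compounds in DMSO were transferred onto Huh7 NPC1-luciferase reporter cells pre-incubated 2 h; after 24 h at 37 °C, Amplite reagent was dispensed and luminescence recorded 10 min later.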
FLuc counter: inhibits or activates purified firefly luciferase, miR-21 counter-screen; P08659; purified FLuc, Km substrates, luminescence inhibition; Potency, µM (doses to about 57.5 µM), inactives show at the highest dose activity change, negative = inhibition, usual class: inhibitors; actives 6.9% (n = 360,000);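 note: plate controls were vehicle for no effect and reference inhibitor for full effect; nearly all actives have a fitted effect of over 55% in size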
Target sequence (P08659 whole entry, looked up): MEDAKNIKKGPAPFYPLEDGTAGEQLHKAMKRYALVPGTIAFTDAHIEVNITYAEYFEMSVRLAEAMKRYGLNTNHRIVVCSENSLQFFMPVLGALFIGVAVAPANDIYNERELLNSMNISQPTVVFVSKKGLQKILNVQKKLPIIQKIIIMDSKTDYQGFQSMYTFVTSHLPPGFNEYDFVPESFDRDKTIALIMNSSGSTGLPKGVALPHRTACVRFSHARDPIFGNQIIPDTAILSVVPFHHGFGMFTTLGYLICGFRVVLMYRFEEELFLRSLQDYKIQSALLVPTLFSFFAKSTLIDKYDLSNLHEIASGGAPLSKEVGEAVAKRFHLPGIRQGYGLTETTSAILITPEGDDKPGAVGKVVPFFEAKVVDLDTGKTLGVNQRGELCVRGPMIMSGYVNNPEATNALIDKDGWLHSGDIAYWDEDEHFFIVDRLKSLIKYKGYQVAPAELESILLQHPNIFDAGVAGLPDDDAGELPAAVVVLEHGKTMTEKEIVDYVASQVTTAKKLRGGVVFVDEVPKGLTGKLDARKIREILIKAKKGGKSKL
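Purified P. pyralis luciferase (10nM final) with 10uM D-luciferin and 10uM ATP (Km levels) in 50mM Tris acetate pH 7.5, 10mM Mg acetate, 0.01% Tween-20, 0.05% BSA; qHTS 6-point titration, ~60 µM downward; luminescence read.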
ELG1 genotox: genotoxicity induction in ELG1-luciferase HEK293T cells; HEK293T ELG1-luciferase reporter, luminescence, 16 h; AID 504466; actives 1.3% (n = 330,000); Potency, µM (titrated, usually from 46 µM), for the others: top-dose activity change, positive = activation, most hits filed as activators; note: % of control where 0% means no effect; nearly all actives have a fitted effect of over 60% in size
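Reporter readout depends on ELG1 protein level, which increases with genetic stress. After 16 hr compound exposure at 37 °C, luciferase activity was quantified using ONE-Glo.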
KinaseGlo FLuc: Kinase-Glo luciferase inhibition (counter-screen); Q27757; Kinase-Glo luciferase, ATP luminescence, 8 min; Potency, µM (doses to about 38.3 µM), inactives show at the highest dose activity change, negative = inhibition, usual class: inhibitors; actives 0.28% (n = 200,000); note: % is set by controls: 0 for no effect and ±100 for the full control effect; nearly all actives have a fitted effect of over 60% in size
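Kinase-Glo luciferase light output from ATP and luciferin was measured with 10 uM ATP, within the enzyme's linear range. Buffer: 50 mM imidazole pH 7.2, 50 mM KCl, 7 mM MgCl2, 0.01% Tween 20, 0.05% BSA; luminescence read after 8 min at ambient temperature.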
Rab9 promoter act: activators of Rab9 promoter; Huh7 Rab9 promoter-luciferase reporter, luminescence, 24 h; Potency, µM (series often up to 9.22 µM), for inactives: at the highest dose activation, negative = inhibition, actives largely listed as activators; actives 2.8% (n = 320,000); AID 485297; note: % of control where 0% means no effect; nearly all actives have a fitted effect of over 60% in size
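Quantitative HTS format; Huh7 Rab9-luciferase reporter cells (1500/well) receive compound 2 h post-plating, incubate 24 h at 37 °C, then get luciferase reagent for 10 min before luminescence reading.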
SMN2 splice up: SMN2 splice variant enhancement; HEK293 SMN2-luciferase splicing reporter, luminescence, 30-36 h; Potency, µM (doses to about 46.1 µM), without a hit: top-dose activity change, positive = activation, usual class: activators; actives 2.8% (n = 210,000); note: % of control where 0% means no effect; nearly all actives have a fitted effect of over 55% in size
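qHTS luciferase splicing reporter: luminescence rises when SMN2 exon 7 is included in transfected HEK293 cells. Compound exposure lasted 30-36 h at 37C, with 4.5 mM final sodium butyrate as control, followed by a ONE-Glo read.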
An asterisk follows results filed as active; ? = inconclusive; nt = no result given; [ ] = dose if it differs, or a comment. Calls come from the whole dose curve; as a rule, active = well fitted curve in the direction sought with a large enough effect; inconclusive = small, poorly fitted or top-dose-only effect, or another doubt; inactive = no such curve, though single readings can be large; an effect the other way counts as inactive or inconclusive. Potency is the fitted concentration of half-maximal effect.

SMILES	NPC1 prom act	FLuc counter	ELG1 genotox	KinaseGlo FLuc	Rab9 promoter act	SMN2 splice up
CCc1cccc(C)c1NC(=O)CN1C(=O)c2c(c3ccccc3n2C)C1c1ccc(OC)cc1 (stereo unspecified)	nt	-2%	nt	nt	nt	nt
CC(C(=O)NCCCc1ccccc1)c1ccc([N+](=O)[O-])cc1 (stereo unspecified)	10%	-1%	-4%	0%	-2%	5%
O=C(NCc1ccc2c(c1)OCO2)c1ccc2c(c1)N(Cc1cccc(Cl)c1)C(=O)c1ccccc1S2=O (stereo unspecified)	nt	-2%	nt	nt	nt	nt
O=C1C(C=NCCN2CCOCC2)=C(O)c2ccccc21	-5%	6µM*	?	-7%	11%	?
Cc1cccc(C(=O)N/N=C/c2ccc[nH]2)c1	5%	?	13%	-4%	0%	9%
Cc1cccc(Oc2ccc(NC(=O)C3=CC=CN4CCS(=O)(=O)N=C34)cc2)c1	-4%	?	-3%	nt	-2%	nt
O=C(NNC(=O)C1CC2CCC1C2)c1sc2ccccc2c1Cl (stereo unspecified)	?	24µM*	19%	1%	?	22µM*
COc1ccccc1/C=N/Nc1cc(C)nc(N2CCOCC2)n1	4%	13µM*	-3%	nt	0%	nt
Cc1ccc(NC(=O)c2c(Cl)nc3ccccn23)cc1	19%	11µM*	?	-1%	?	13µM*
O=C1CN(C(=O)c2ccc(Cl)cc2Cl)C(c2ccc(F)cc2)c2cc(F)ccc2N1 (stereo unspecified)	nt	4%	nt	nt	nt	-16%
COc1ccc(C(=O)COC(=O)c2cc(=O)[nH]c3ccccc23)c(OC)c1	3.2µM*	?	?	nt	2.2µM*	nt
O=c1c2oc3ccccc3c2n(Cc2cccc(C(F)(F)F)c2)c(=O)n1Cc1ccc2c(c1)OCO2	nt	-1%	nt	nt	nt	nt
COC(=O)c1ccc(N/C=C\C(=O)c2ccc3c(c2)OCO3)cc1	?	?	18%	-7%	?	nt
O=C(/C=C/c1cccs1)Nc1ccc(Br)cn1	?	3µM*	9.2µM*	-3%	?	14µM*
O=C(Nc1ccccc1C(=O)Nc1ccc(Br)cn1)c1ccccc1Cl	-4%	?	-3%	nt	-8%	nt
O=C(/C=C/c1ccc([N+](=O)[O-])cc1)NCCc1ccccc1	-1%	4%	2%	-4%	0%	5%
N/C(=N\OC(=O)c1ccc(Cl)cc1Cl)c1ccccc1	4.5µM*	0.17µM*	?	11µM*	0.5µM*	?
O=C(CCn1cccn1)N1CCCC(N2CCN(c3cccc(Cl)c3)CC2)C1 (stereo unspecified)	12%	-1%	-7%	nt	19%	nt
CC(=O)Nc1ccc(O)c(-c2nc3ccccc3s2)c1	20%	?	?	0%	?	30%
O=S(=O)(c1cccc(-c2nc3n(n2)Cc2ccccc2-3)c1)N1CCCC1	9%	15µM*	0%	-8%	20%	-4%
C=CCc1c(C)nc(-c2ccccc2)nc1Nc1ccccc1O	2%	-18%	-3%	5%	-1%	-3%
COC(=O)CCC(=O)Nc1ccc(N=Nc2ccccc2)cc1	27%	21µM*	?	0%	?	?
Cc1ccc(C)c(CSc2nc3c([nH]c4ccccc43)c(=O)n2C)c1	nt	0%	nt	nt	nt	nt
Oc1[nH]c2ccccc2c1N=Nc1ccccc1	4%	6µM*	?	nt	?	nt
Cc1cc(N2CCN(C)CC2)nc2ccc(NC(=O)c3ccc4c(c3)OCO4)cc12	28%	13µM*	20%	-4%	?	nt
SMILES	NPC1 prom act	FLuc counter	ELG1 genotox	KinaseGlo FLuc	Rab9 promoter act	SMN2 splice up
Cc1nc(-c2cccc(NC(=O)c3cccc(S(=O)(=O)N4CCCC4)c3)c2)cs1	2%	?	-10%	nt	-3%	nt
Cc1c(/C(O)=C2\C(=O)C(=O)N(CCN(C)C)C2c2cccnc2)cnn1-c1ccccc1 (stereo unspecified)	2%	2%	2%	3%	3%	9%
CS(=O)(=O)c1ccc2nc(NC(=O)c3cc4ccccc4o3)sc2c1	?	2.7µM*	1%	-5%	?	21%
CCCCOC(=O)c1ccc(NC(=O)c2ccoc2C)cc1	21%	?	21µM*	-2%	?	?
COc1ccc2[nH]c3c(=O)n(Cc4ccc(C(=O)N5CCC(C(N)=O)CC5)cc4)c(=S)[nH]c3c2c1	1%	21µM*	0%	-6%	6%	4%
CC(C)Oc1ccc(C(=O)Nc2ccc3c(c2)n(C)c(=O)n3C)cc1	0%	12µM*	23µM*	nt	2%	nt
COc1ccc(OC)c(-c2csc(-c3c(N)c(C(=O)c4ccc(Cl)cc4)n4ccccc34)n2)c1	nt	2%	nt	nt	nt	1%
CCc1sc(Nc2ccc(C)cc2Br)nc1-c1cc2cccc(OC)c2oc1=O	nt	-6%	nt	nt	nt	nt
Cc1c([N+](=O)[O-])c(C(=O)Nc2ccc3c(c2)OCCO3)nn1C	?	?	12µM*	13µM*	?	13µM*
CCN(CC)c1ccc(C(=S)NC2CCCCC2)cc1	11%	15µM*	?	-2%	15%	?
Cc1c(NCc2cc(Cl)cc(Cl)c2O)c(=O)n(-c2ccccc2)n1C	0%	0%	-5%	-2%	2%	-15%
COc1cc(/C=C(/C(=O)c2cccs2)c2nc3ccccc3[nH]2)cc(OC)c1O	13%	2.4µM*	-20%	?	14%	-77%
COC(=O)CN(C)C(=O)c1ccc2nc(Cc3cccc(Cl)c3)oc2c1	2.8µM*	24µM*	?	nt	3.5µM*	nt
COc1ccc(OC)c(C2CC(=O)N(c3cccc(C)c3)C3=C2C(=O)OC3)c1 (stereo unspecified)	nt	-4%	nt	nt	nt	11%
CC(C)(C)OC(=O)N1CCC(c2c(C(=O)N3CCN(c4ccccn4)CC3)cnn2-c2cccc(F)c2)CC1	nt	-3%	nt	nt	nt	nt
COC(=O)c1ccc2c(c1)N(CC(=O)Nc1cccc(C(F)(F)F)c1)C(=O)c1ccccc1S2	nt	0%	nt	nt	nt	nt
CC(C)(C)OC(=O)CN1C(=O)S/C(=C\c2ccc(-c3cccc(C(=O)O)c3)o2)C1=O	?	15µM*	?	nt	3.2µM*	nt
Cc1cc(C)c(C(=O)CSc2n[nH]c(=O)n2C2CC2)cc1C	0%	4%	-4%	-4%	-1%	-29%
COc1ccc(NC(=O)c2cc3ccccc3cc2OC)cc1	?	3.4µM*	?	nt	29%	nt
O=C(OC(c1ccccc1)c1nccc2ccccc12)c1cccc([N+](=O)[O-])c1 (stereo unspecified)	16%	?	?	1%	15%	-2%
C=CCn1c(-c2ccc(N)cc2)nc2ccccc21	14%	11µM*	18µM*	15%	?	?
Cc1ccc(/C=N/n2c(-c3ccco3)n[nH]c2=S)cc1	-1%	0%	0%	nt	-5%	nt
